Rows were chosen to be rich in hits. Some 2.3% of all compounds tested hit in one or more screens of this group.
FID counter: fluorescent intercalator displacement, NS3 helicase counter-screen. DNA fluorescent intercalator displacement, fluorescence. actives 0.17% (n = 290,000). AID 1845. inhibition, % at 7.9 µM; in the data active = inhibition above about 37%;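 note: 0% = vehicle and 100% = reference compound; higher means more ethidium bromide displaced from hairpin DNA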
Kir21 block: blocks the mouse Kir2.1 inward-rectifier potassium channel; P35561; B-score at 10 µM; AID 1672; HEK293-Kir2.1, FluxOR thallium flux fluorescence; hits give low values; actives 0.85% (n = 310,000);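 active = fluorescence ratio B-score at or below minus 3 SD of library scores, with starting-brightness B-score within 2 SD, cut at about -4.2 in these data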;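 note: channel flux triggered by added potassium and thallium sulfate stimulus; B-score of peak minus minimum fluorescence over baseline after thallium stimulus; more negative B-score means stronger Kir2.1 block with less thallium influx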
PfM18AAP inh: blocks P. falciparum M18 aspartyl aminopeptidase; recombinant PfM18AAP, H-Glu-NHMec fluorogenic cleavage; inhibition, % at 7.35 µM; actives 1.2% (n = 290,000); AID 1822;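 active = inhibition above the campaign mean inhibition over all tested compounds plus 3 SD, cut at about 28% in these data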;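 note: 0% = plate median of test compound wells and 100% = 2 mM ZnCl2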
Rce1 inhib: blocks yeast Ras-converting enzyme. Q03530. yeast membranes, quenched prenylated peptide cleavage fluorescence. calls only. actives 0.27% (n = 290,000);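 active = fall in fluorescence gain of 50% or more versus controls, with final raw signal at or below 3038400; inconclusive = same 50% fall but final raw signal above 3038400; inactive = fall in fluorescence gain under 50%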;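 note: plate controls were neutral control wells for no effect and wells lacking membranes for full effect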
Target sequence (Q03530 whole entry, looked up): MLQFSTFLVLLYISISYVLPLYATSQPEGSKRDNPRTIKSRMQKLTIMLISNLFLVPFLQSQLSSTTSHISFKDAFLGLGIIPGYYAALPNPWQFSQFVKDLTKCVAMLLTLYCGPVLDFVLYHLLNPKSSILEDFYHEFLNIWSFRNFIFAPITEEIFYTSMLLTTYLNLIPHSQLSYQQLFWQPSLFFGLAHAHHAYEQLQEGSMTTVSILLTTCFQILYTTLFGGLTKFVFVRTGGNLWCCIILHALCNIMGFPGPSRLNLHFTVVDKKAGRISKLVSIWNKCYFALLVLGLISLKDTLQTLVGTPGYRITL
* hit, by the source's call; i = inactive; u = inconclusive; x = no result given; + = active, no number.

SMILES	FID counter	Kir21 block	PfM18AAP inh	Rce1 inhib
CN(C)CCCN1C(=O)c2cccc3c([N+](=O)[O-])ccc(c23)C1=O	41.2*	x	1.9	x
Fc1ccc(C(CCNCc2ccccn2)c2ccc(Cl)cc2)cc1 (configuration not stated)	21.5	-6.44*	9.5	i
O=C(CN1CCCC1)N1c2ccccc2Sc2ccc(Cl)cc21	4.6	-0.25	-5.7	i
Oc1ccc(O)c2c1C1c3ccccc3C2c2ccccc21	4.5	0.37	81.2*	i
S=c1[nH]nc(-c2ccncc2)n1/N=C/C=C/c1ccco1	-9.4	1.12	30.9*	i
Cc1cccc(S(=O)(=O)Nc2ccc(C)c3c2OC(C)(C)C3)c1	-23.3	-5.94*	6.4	x
C/C(CC(=O)NCc1ccco1)=N\NC(=O)c1ccc([N+](=O)[O-])cc1Cl	-1.5	0.04	15.4	+
N#CC[C@H](Cc1ccccc1)N1CCN(Cc2ccccc2)CCC1=O	-13.5	0.67	5.5	i
COc1ccccc1N(Cc1ccccc1)S(=O)(=O)c1cccc(C(=O)Nc2ccc(C)cn2)c1	x	-0.91	x	i
COc1ccc(OCC(O)Cn2c(=N)n(Cc3ccccc3)c3ccccc32)cc1 (configuration not stated)	48.2*	-7.33*	-3.1	i
c1ccc(CN2c3ccccc3-c3nc4ccccc4n3C2c2ccccn2)cc1 (configuration not stated)	-24.1	-0.37	2.2	i
Clc1ccccc1-c1nnc2n1-c1ccccc1SC2	-9.6	-0.02	-19.6	i
O=S(=O)(NCc1ccc(F)cc1)c1ccc(-n2cnnn2)cc1	0.8	-0.18	-11.1	i
Cc1ccc(NC(=O)CSCC(=O)Nc2cc(Cl)ccc2N2CCOCC2)cc1	x	-1.68	x	i
CC(CCN1CCN(c2ccccc2)CC1)c1ccccc1 (configuration not stated)	5.5	0.03	-12.9	i
CCOC(=O)c1oc2ccccc2c1NC(=O)c1ccccc1OC	-1.8	-0.02	-11.2	i
CC1CC(C)CN(C(=O)COC(=O)c2nn(C)c(=O)c3ccccc23)C1 (configuration not stated)	x	-1.71	x	i
Cc1cc(Br)c2[nH]cc(CCNC(=O)c3ccco3)c2c1	-21.1	-1.44	1.4	i
COc1cc(CNCCO)cc(Cl)c1OCc1ccccc1Cl	26.2	-7.03*	-0.7	i
CCOC(=O)C1C(c2ccc(O)c(O)c2)NC(=S)NC1(O)C(F)(F)F (configuration not stated)	-3.2	1.14	64.8*	i
O=C(NC(Nc1nc2ccc([N+](=O)[O-])cc2s1)(C(F)(F)F)C(F)(F)F)c1cccnc1	-3.2	-5.69*	2.8	i
Oc1ccc(Cl)cc1Nc1nc(NCC2CCCO2)c2ccccc2n1 (configuration not stated)	x	1.12	x	i
COc1ccccc1C(C)NS(=O)(=O)c1cccs1 (configuration not stated)	-4.1	-4.46*	0.6	i
Cc1ccn2c(=O)nc(SCC(=O)N3CCCC3)nc2c1	x	-0.37	x	i
c1cc2c(cc1C1CCCCC1)c1c3n2CCCNC3CCC1 (configuration not stated)	22.4	-4.32*	-3.9	i
SMILES	FID counter	Kir21 block	PfM18AAP inh	Rce1 inhib
Cc1ccc(OCC(O)Cn2c(=N)n(Cc3ccccc3)c3ccccc32)cc1 (configuration not stated)	20.9	-6.03*	2.0	i
Cc1ccc(S(=O)(=O)N2CCN=C2SCc2cccnc2)cc1	-19.4	-4.81*	-16.1	i
Brc1cccc(CN2CCCCCC2)c1	-0.7	-0.05	-11.9	i
Cc1ccc(-c2c3c([nH]c(=S)c2C#N)CCCC3)o1	-15.9	-0.09	30.9*	i
Cc1sc(N)c(C#N)c1C	6.0	0.89	36.5*	i
CC(C)C(=O)Nc1c2c(nc3ccccc13)N(C)CC2	-0.6	-0.14	0.8	+
c1coc(-c2ccnc3ncnn23)c1	0.0	1.58	-2.7	+
CC(=O)NNC(=S)NC(=O)c1ccc(C)cc1	-9.8	0.86	20.7	i
CCOC(=O)C1CCCN(Cc2ccc(OC)c(OCc3ccccc3)c2)C1 (configuration not stated)	8.0	-0.23	-1.9	i
CCn1cc(/C=C(\NC(=O)c2ccc(OC)c(OC)c2)C(=O)N2CCN(C)CC2)c2ccccc21	23.6	1.05	-0.3	i
Cc1scc(-c2n[nH]c(=S)n2Cc2ccccc2)c1C	-23.0	-0.62	32.5*	i
CCCC(NCC(O)COc1ccc(-c2ccccc2)cc1)c1ccccc1 (configuration not stated)	40.8*	-0.1	-9.6	i
CNCc1cc(Br)c(OCC(=O)Nc2ccccc2OC)c(OC)c1	19.3	0.03	1.5	i
Fc1ccccc1-c1n[nH]c(=S)n1Cc1ccccc1	-15.6	-0.09	26.1	i
Cc1ccc(N=Nc2c(=O)[nH]n3c(C)cc(C)nc23)cc1	-0.9	1.78	2.2	i

Source: PubChem (several laboratories)
